From the supplement of paper PMC10849652
About 7,900 targets were measured; listed, in parts, are those with a hit and a random draw of the rest. About 0.6% of all pairs of compound and target were hits.

Experiments:
Experiment in all cases: log2 fold change, soluble protein after heating vs DMSO (PISA); higher = thermal stabilisation; K562 cells, 10 uM, 30 min; active = over 0.2 and 3.5 SD of the protein, either way, in both replicates (recomputed)
saracatinib = compound: CN1CCN(CCOc2cc(OC3CCOCC3)c3c(Nc4c(Cl)ccc5c4OCO5)ncnc3c2)CC1 [saracatinib]
Method in brief: (§1)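 Values are thermal stability changes relative to control samples and are taken from duplicates. They are stated as log2 fold changes. Before quantification by TMTpro 16plex LC-MS/MS with equalised channel sums, K562 cells at 2×10^6 cells/mL were treated with 10 μM compound for 30 min, heated in aliquots for 3 min across 48°C-58°C, pooled, extracted in PBS with 0.5% NP-40 at 4°C, and centrifuged at 21,000xg for 90 min to give the soluble supernatant.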

sotrastaurin = compound: CN1CCN(c2nc(C3=C(c4c[nH]c5ccccc45)C(=O)NC3=O)c3ccccc3n2)CC1 [sotrastaurin]
Method in brief: as §1

alvocidib = compound: CN1CC[C@H](c2c(O)cc(O)c3c(=O)cc(-c4ccccc4Cl)oc23)[C@H](O)C1 [alvocidib]
Method in brief: as §1

Tubastatin A = compound: CN1CCc2c(c3ccccc3n2Cc2ccc(C(=O)NO)cc2)C1 [Tubastatin A]
Method in brief: as §1

[1] = compound: CNC(=O)C1=CC=CC=C1NC2=NC(=NC=C2Cl)NC3=C(C=C(C=C3)N4CCOCC4)OC
Method in brief: as §1

defactinib = compound: CNC(=O)c1ccc(Nc2ncc(C(F)(F)F)c(NCc3nccnc3N(C)S(C)(=O)=O)n2)cc1 [defactinib]
Method in brief: as §1

rucaparib = compound: CNCc1ccc(-c2[nH]c3cc(F)cc4c3c2CCNC4=O)cc1 [rucaparib]
Method in brief: as §1

[2] = compound: CNc1nc(-c2ccc3c(N)n[nH]c3c2)cc(N2C[C@@H](C(=O)NC3CCCCC3)CC[C@H]2C)n1
Method in brief: as §1

encorafenib = compound: COC(=O)N[C@@H](C)CNc1nccc(-c2cn(C(C)C)nc2-c2cc(Cl)cc(NS(C)(=O)=O)c2F)n1 [encorafenib]
Method in brief: as §1

[3] = compound: COC(=O)[C@H](CCSC)NC(=O)C1=C(C=C(C=C1)NC[C@H](CS)N)C2=CC=CC=C2
Method in brief: as §1

[4] = compound: COC1=CC=C(C=C1)CN2C=CC3=C2C=C(C=C3)C(=O)NO
Method in brief: as §1

filanesib = compound: CON(C)C(=O)N1N=C(c2cc(F)ccc2F)S[C@@]1(CCCN)c1ccccc1 [filanesib]
Method in brief: as §1

zotarolimus = compound: CO[C@H]1C[C@@H]2CC[C@@H](C)[C@@](O)(O2)C(=O)C(=O)N2CCCC[C@H]2C(=O)O[C@H]([C@H](C)C[C@@H]2CC[C@H](n3cnnn3)[C@H](OC)C2)CC(=O)[C@H](C)/C=C(\C)[C@@H](O)[C@@H](OC)C(=O)[C@H](C)C[C@H](C)/C=C/C=C/C=C/1C [zotarolimus]
Method in brief: as §1

idasanutlin = compound: COc1cc(C(=O)O)ccc1NC(=O)[C@@H]1N[C@@H](CC(C)(C)C)[C@](C#N)(c2ccc(Cl)cc2F)[C@H]1c1cccc(Cl)c1F [idasanutlin]
Method in brief: as §1

alisertib = compound: COc1cc(Nc2ncc3c(n2)-c2ccc(Cl)cc2C(c2c(F)cccc2OC)=NC3)ccc1C(=O)O [alisertib]
Method in brief: as §1

[5] = compound: COc1cc2nc(-c3cc(F)ccc3O)nc(N[C@@H]3CNC[C@H]3C(C)(C)O)c2cc1OC
Method in brief: as §1

gefitinib = compound: COc1cc2ncnc(Nc3ccc(F)c(Cl)c3)c2cc1OCCCN1CCOCC1 [gefitinib]
Method in brief: as §1

[6] = compound: COc1cccc2cc(-c3nc([C@H]4CC[C@H](C(=O)O)CC4)n4ncnc(N)c34)[nH]c12
Method in brief: as §1

lapatinib = compound: CS(=O)(=O)CCNCc1ccc(-c2ccc3ncnc(Nc4ccc(OCc5cccc(F)c5)c(Cl)c4)c3c2)o1 [lapatinib]
Method in brief: as §1

pictilisib = compound: CS(=O)(=O)N1CCN(Cc2cc3nc(-c4cccc5[nH]ncc45)nc(N4CCOCC4)c3s2)CC1 [pictilisib]
Method in brief: as §1

Measured: log2 fold change

ALG3 (UniProt Q92685)
UniProt Q92685, sequence (Q92685 whole entry, looked up): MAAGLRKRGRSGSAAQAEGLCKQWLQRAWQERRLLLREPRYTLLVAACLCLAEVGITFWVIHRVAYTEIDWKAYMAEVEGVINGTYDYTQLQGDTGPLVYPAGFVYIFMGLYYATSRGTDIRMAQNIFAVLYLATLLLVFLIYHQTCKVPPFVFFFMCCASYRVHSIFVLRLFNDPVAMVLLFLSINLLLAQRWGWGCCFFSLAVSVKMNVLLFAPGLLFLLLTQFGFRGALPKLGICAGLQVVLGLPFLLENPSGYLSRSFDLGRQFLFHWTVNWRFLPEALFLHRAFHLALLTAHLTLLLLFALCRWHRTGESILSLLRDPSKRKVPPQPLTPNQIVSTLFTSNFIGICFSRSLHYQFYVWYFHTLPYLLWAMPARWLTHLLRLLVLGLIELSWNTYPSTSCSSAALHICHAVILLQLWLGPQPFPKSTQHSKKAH
inactive: saracatinib 0.145 | sotrastaurin -0.047 | alvocidib 0.055 | Tubastatin A -0.056 | [1] 0.116 | defactinib 0.009 | rucaparib 0.1 | [2] 0.056 | encorafenib 0.076 | [3] 0.013 | [4] 0.109 | filanesib -0.095 | zotarolimus 0.06 | idasanutlin -0.212 | alisertib -0.001 | [5] 0.035 | gefitinib -0.046 | [6] 0 | lapatinib 0.104 | pictilisib 0.006

ACP2 (UniProt P11117)
UniProt P11117, sequence (P11117 whole entry, looked up): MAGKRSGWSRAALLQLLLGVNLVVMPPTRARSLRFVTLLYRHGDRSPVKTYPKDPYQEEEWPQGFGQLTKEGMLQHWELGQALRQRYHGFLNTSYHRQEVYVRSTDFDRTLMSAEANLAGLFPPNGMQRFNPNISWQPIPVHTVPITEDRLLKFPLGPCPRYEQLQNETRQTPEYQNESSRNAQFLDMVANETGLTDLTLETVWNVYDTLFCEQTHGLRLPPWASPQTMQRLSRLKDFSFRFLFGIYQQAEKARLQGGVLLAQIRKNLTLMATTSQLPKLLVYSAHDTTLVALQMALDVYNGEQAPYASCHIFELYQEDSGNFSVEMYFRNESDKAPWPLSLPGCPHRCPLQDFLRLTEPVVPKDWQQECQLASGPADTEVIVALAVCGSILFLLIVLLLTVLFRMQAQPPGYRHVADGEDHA
inactive: saracatinib 0.026 | sotrastaurin 0.022 | alvocidib 0.003 | Tubastatin A -0.036 | [1] -0.006 | defactinib 0.01 | rucaparib -0.089 | [2] -0.055 | encorafenib 0.018 | [3] -0.006 | [4] -0.034 | filanesib -0.121 | zotarolimus -0.016 | idasanutlin -0.026 | alisertib 0.036 | [5] -0.002 | gefitinib 0.001 | [6] 0.053 | lapatinib 0.038 | pictilisib -0.031

ATP1B3 (UniProt P54709)
inactive: saracatinib -0.019 | sotrastaurin 0.084 | alvocidib -0.038 | Tubastatin A -0.014 | [1] 0.004 | defactinib -0.047 | rucaparib -0.033 | [2] 0.016 | encorafenib -0.023 | [3] 0.034 | [4] 0.082 | filanesib 0.073 | zotarolimus -0.034 | idasanutlin 0.014 | alisertib -0.032 | [5] 0.034 | gefitinib 0.025 | [6] 0.092 | lapatinib -0.051 | pictilisib -0.012

ATP5ME (UniProt P56385)
UniProt P56385, sequence (P56385 whole entry, looked up): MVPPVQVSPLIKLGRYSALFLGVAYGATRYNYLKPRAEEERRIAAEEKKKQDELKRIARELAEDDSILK
inactive: saracatinib 0.026 | sotrastaurin 0.009 | alvocidib 0.04 | Tubastatin A -0.009 | [1] -0.006 | defactinib 0.029 | rucaparib -0.022 | [2] -0.069 | encorafenib -0.07 | [3] 0.023 | [4] -0.023 | filanesib -0.053 | zotarolimus 0.002 | idasanutlin -0.024 | alisertib -0.027 | [5] -0.04 | gefitinib 0.021 | [6] 0.063 | lapatinib -0.001 | pictilisib 0.019

ATP6V1C1 (UniProt P21283)
UniProt P21283, sequence (P21283 whole entry, looked up): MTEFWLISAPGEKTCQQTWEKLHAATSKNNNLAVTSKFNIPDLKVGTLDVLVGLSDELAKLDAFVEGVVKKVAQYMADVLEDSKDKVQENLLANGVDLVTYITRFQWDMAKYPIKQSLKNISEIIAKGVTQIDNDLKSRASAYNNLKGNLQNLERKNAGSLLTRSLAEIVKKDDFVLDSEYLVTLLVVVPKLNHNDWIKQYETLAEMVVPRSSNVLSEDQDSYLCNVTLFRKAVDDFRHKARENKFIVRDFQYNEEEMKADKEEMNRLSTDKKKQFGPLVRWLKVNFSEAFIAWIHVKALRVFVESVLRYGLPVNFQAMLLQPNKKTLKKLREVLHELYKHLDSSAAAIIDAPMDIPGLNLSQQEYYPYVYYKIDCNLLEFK
inactive: saracatinib -0.193 | sotrastaurin -0.07 | alvocidib 0.026 | Tubastatin A 0.059 | [1] -0.034 | defactinib -0.011 | rucaparib 0.137 | [2] 0.004 | encorafenib 0.083 | [3] -0.013 | [4] -0.012 | filanesib 0.029 | zotarolimus 0.08 | idasanutlin 0.016 | alisertib -0.069 | [5] -0.091 | gefitinib -0.286 | [6] -0.206 | lapatinib -0.046 | pictilisib -0.022

BAIAP2 (UniProt Q9UQB8)
UniProt Q9UQB8, sequence (Q9UQB8 whole entry, looked up): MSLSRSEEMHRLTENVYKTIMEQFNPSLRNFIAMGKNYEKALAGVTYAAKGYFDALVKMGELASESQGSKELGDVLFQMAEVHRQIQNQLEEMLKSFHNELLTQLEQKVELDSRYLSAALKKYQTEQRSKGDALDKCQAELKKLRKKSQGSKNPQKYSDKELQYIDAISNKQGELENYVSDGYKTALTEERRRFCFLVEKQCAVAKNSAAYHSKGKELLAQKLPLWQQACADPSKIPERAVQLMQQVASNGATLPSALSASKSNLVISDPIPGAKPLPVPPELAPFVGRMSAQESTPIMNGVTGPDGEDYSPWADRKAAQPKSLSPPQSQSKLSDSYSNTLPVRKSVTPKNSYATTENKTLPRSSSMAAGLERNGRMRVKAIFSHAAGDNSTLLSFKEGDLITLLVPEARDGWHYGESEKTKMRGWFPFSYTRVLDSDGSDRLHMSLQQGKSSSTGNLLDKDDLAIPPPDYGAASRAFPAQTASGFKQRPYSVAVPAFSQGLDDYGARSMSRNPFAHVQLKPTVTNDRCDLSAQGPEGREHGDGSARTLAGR
inactive: saracatinib 0.009 | sotrastaurin -0.016 | alvocidib -0.017 | Tubastatin A 0.036 | [1] -0.103 | defactinib -0.097 | rucaparib 0.014 | [2] -0.017 | encorafenib 0.006 | [3] -0.022 | [4] 0.014 | filanesib -0.029 | zotarolimus -0.016 | idasanutlin -0.003 | alisertib 0.008 | [5] -0.131 | gefitinib -0.026 | [6] -0.024 | lapatinib 0.036 | pictilisib 0

ABCB6 (UniProt Q9NP58)
UniProt Q9NP58, sequence (Q9NP58 whole entry, looked up): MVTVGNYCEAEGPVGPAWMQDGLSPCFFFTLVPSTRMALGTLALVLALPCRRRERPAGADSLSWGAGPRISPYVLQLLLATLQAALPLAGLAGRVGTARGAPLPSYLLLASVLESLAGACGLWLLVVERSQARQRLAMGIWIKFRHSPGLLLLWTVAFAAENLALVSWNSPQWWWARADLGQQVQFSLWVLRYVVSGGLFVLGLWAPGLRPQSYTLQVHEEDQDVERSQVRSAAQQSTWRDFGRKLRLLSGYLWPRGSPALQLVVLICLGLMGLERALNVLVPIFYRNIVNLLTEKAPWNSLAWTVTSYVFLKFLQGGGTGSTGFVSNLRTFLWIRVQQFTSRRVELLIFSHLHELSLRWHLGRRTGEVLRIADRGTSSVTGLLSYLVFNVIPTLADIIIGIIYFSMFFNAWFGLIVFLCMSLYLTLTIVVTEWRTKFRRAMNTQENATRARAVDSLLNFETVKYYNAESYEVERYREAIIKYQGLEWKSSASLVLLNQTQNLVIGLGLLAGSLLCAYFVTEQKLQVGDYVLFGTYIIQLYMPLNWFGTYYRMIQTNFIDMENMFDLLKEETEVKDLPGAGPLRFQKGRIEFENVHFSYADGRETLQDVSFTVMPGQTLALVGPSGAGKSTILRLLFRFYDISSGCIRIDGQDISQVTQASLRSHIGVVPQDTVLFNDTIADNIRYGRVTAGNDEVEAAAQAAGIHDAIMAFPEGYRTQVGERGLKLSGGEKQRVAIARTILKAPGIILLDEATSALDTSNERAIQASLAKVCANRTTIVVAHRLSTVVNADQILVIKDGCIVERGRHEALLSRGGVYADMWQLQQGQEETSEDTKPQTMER
inactive: saracatinib 0.073 | sotrastaurin 0.01 | alvocidib -0.064 | Tubastatin A -0.017 | [1] -0.013 | defactinib -0.031 | rucaparib -0.034 | [2] 0.003 | encorafenib 0.055 | [3] -0.017 | [4] -0.007 | filanesib -0.077 | zotarolimus 0.055 | idasanutlin -0.137 | alisertib -0.069 | [5] 0.058 | gefitinib -0.011 | [6] 0.024 | lapatinib -0.005 | pictilisib 0.06

BYSL (UniProt Q13895)
UniProt Q13895, sequence (Q13895 whole entry, looked up): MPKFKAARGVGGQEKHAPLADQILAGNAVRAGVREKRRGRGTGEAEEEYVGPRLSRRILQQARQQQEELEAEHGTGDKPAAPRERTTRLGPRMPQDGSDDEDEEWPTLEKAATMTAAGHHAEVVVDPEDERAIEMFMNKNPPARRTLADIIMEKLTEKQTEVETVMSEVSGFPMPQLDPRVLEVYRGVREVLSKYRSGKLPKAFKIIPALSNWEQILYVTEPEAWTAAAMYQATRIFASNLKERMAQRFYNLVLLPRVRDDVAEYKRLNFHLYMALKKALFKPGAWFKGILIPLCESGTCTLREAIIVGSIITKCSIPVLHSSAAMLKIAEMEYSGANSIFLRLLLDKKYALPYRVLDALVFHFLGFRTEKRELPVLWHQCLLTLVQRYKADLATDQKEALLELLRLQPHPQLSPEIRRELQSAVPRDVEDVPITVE
inactive: saracatinib -0.042 | sotrastaurin -0.101 | alvocidib -0.03 | Tubastatin A 0.136 | [1] 0.034 | defactinib -0.004 | rucaparib -0.004 | [2] 0.094 | encorafenib 0.034 | [3] -0.073 | [4] -0.033 | filanesib 0.078 | zotarolimus 0.065 | idasanutlin -0.057 | alisertib 0.022 | [5] 0.207 | gefitinib -0.03 | [6] -0.057 | lapatinib 0.032 | pictilisib -0.022

ATG4B isoform 2 (UniProt Q9Y4P1)
UniProt Q9Y4P1, sequence (Q9Y4P1 whole entry, looked up): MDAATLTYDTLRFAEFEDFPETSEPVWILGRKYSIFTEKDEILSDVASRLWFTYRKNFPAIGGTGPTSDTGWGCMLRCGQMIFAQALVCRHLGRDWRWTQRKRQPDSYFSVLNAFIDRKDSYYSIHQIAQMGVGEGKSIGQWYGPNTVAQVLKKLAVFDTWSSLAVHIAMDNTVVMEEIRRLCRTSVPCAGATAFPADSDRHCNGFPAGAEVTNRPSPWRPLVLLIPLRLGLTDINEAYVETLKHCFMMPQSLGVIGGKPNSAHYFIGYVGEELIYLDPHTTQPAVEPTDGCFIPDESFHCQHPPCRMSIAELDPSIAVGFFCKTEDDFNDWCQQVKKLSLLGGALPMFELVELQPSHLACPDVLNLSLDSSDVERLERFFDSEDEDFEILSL
inactive: saracatinib -0.186 | sotrastaurin -0.297 | alvocidib -0.19 | Tubastatin A 0.02 | [1] 0.027 | defactinib -0.263 | rucaparib -0.02 | [2] 0.004 | encorafenib -0.003 | [3] -0.04 | [4] -0.003 | filanesib -0.142 | zotarolimus 0.048 | idasanutlin -0.045 | alisertib -0.009 | [5] -0.058 | gefitinib 0.005 | [6] -0.082 | lapatinib -0.157 | pictilisib -0.311

BRK1 isoform 2 (UniProt Q8WUW1)
UniProt Q8WUW1, sequence (Q8WUW1 whole entry, looked up): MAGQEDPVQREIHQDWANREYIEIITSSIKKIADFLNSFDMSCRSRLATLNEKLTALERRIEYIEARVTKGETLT
inactive: saracatinib 0.036 | sotrastaurin 0.007 | alvocidib -0.027 | Tubastatin A 0.037 | [1] -0.011 | defactinib -0.074 | rucaparib -0.05 | [2] -0.03 | encorafenib -0.063 | [3] -0.018 | [4] 0.113 | filanesib 0.127 | zotarolimus -0.049 | idasanutlin 0.031 | alisertib -0.076 | [5] -0.07 | gefitinib 0.05 | [6] -0.041 | lapatinib -0.032 | pictilisib 0.018

APPL1 (UniProt Q9UKG1)
UniProt Q9UKG1, sequence (Q9UKG1 whole entry, looked up): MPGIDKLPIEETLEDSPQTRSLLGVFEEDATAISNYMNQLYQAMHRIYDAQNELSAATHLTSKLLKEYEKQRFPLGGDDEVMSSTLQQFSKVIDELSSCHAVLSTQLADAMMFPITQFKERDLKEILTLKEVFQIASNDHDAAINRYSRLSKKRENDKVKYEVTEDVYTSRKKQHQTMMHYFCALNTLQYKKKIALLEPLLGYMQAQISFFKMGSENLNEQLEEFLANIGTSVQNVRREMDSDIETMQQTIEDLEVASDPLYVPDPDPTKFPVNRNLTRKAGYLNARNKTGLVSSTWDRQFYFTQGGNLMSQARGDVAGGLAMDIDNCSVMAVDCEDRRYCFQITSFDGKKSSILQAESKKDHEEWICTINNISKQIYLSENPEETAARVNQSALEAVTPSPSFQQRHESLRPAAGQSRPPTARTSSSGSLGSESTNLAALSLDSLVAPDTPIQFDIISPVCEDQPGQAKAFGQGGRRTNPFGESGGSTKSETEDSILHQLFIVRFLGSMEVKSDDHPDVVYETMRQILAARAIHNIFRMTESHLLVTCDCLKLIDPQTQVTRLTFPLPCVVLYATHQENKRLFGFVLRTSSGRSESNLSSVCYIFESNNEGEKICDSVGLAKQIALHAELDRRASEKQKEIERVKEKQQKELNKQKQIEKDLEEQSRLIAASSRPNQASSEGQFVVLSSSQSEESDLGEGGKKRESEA
inactive: saracatinib 0.029 | sotrastaurin -0.004 | alvocidib -0.179 | Tubastatin A 0.002 | [1] 0.027 | defactinib 0.037 | rucaparib -0.095 | [2] -0.03 | encorafenib 0.03 | [3] -0.029 | [4] -0.024 | filanesib 0.069 | zotarolimus 0.018 | idasanutlin -0.076 | alisertib -0.001 | [5] 0.079 | gefitinib -0.106 | [6] -0.023 | lapatinib -0.025 | pictilisib 0.033

AGPAT3 isoform 3 (UniProt Q9NRZ7)
UniProt Q9NRZ7, sequence (Q9NRZ7 whole entry, looked up): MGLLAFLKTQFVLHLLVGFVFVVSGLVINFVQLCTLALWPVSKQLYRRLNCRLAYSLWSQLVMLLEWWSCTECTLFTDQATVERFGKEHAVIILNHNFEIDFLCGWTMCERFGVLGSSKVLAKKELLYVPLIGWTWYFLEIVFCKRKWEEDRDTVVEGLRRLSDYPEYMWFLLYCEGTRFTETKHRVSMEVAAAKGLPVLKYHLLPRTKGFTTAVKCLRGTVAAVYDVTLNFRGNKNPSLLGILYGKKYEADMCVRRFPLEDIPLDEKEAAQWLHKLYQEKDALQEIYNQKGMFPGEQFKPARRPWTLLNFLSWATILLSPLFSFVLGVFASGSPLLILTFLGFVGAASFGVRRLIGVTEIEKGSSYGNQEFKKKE
inactive: saracatinib 0.01 | sotrastaurin -0.084 | alvocidib -0.061 | Tubastatin A 0.019 | [1] 0.012 | defactinib -0.037 | rucaparib -0.036 | [2] -0.045 | encorafenib -0.001 | [3] 0.008 | [4] -0.083 | filanesib -0.106 | zotarolimus 0.048 | idasanutlin -0.149 | alisertib 0.012 | [5] 0.083 | gefitinib 0.012 | [6] 0.005 | lapatinib 0.004 | pictilisib -0.013
